# According to paper PMC7862700, “An all-to-all approach to the identification of sequence-specific readers for epigenetic DNA modifications on cytosine”:
# Tests used:
# Test in all cases: DAPPL (digital affinity profiling via proximity ligation, sequencing); 10 mM Tris-HCl pH 7.5, 50 mM NaCl, 1 mM DTT, 4% glycerol, room temperature, 30 min; GST-TFs on glutathione beads, 16-mer random dsDNA library, 0.1% formaldehyde crosslink after washing; high values mean tight binding
# Conditions in all cases: protein: recombinant; tags: N-terminal GST; dsDNA, one strand shown
# [1] = target: T1, FLI1 (Homo sapiens, UniProt Q01543 1-452)
# T1 sequence: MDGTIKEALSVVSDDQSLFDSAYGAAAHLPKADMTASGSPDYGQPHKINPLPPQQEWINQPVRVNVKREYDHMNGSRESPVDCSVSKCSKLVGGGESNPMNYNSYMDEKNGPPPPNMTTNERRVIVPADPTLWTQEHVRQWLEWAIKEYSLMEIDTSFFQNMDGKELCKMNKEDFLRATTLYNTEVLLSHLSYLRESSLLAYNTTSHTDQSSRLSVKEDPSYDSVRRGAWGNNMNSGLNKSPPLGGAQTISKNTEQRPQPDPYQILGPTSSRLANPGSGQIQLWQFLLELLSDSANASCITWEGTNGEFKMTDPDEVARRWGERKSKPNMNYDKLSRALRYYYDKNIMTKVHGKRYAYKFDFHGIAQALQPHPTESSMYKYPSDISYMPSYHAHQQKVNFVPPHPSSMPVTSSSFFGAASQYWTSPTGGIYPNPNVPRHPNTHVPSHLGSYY
# Procedure, shortened: (§1)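 GST fusions of human transcription factors were expressed in yeast and captured with glutathione beads. Once given DNA barcodes and pooled alongside a tag-only sample, they were incubated for 30 min at room temperature with 200 nmole of a random double-stranded 16-mer DNA library in Tris/NaCl/DTT/glycerol buffer, then washed, crosslinked (0.1% formaldehyde), proximity-ligated, PCR-amplified and sequenced on an Illumina NextSeq500. The binding signal of each hexamer is its read frequency for a factor divided by its frequency for the tag-only sample.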
# [2] = target: T2, ELK1 (Homo sapiens, UniProt P19419 1-428)
# T2 sequence: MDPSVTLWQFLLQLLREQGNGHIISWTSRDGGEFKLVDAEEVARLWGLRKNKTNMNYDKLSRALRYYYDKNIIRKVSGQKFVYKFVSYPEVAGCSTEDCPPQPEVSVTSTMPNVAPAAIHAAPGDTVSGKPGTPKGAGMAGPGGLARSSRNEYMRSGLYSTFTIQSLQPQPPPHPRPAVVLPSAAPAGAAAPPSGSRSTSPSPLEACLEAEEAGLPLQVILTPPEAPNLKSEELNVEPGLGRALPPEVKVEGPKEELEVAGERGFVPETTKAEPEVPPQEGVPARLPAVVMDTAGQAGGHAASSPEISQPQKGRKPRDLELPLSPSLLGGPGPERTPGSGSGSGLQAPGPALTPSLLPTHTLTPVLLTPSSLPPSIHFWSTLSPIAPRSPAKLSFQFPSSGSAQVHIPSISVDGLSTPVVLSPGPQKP
# Procedure, shortened: as §1
# [3] = target: T3, GABPA (Homo sapiens, UniProt Q06546 1-454)
# T3 sequence: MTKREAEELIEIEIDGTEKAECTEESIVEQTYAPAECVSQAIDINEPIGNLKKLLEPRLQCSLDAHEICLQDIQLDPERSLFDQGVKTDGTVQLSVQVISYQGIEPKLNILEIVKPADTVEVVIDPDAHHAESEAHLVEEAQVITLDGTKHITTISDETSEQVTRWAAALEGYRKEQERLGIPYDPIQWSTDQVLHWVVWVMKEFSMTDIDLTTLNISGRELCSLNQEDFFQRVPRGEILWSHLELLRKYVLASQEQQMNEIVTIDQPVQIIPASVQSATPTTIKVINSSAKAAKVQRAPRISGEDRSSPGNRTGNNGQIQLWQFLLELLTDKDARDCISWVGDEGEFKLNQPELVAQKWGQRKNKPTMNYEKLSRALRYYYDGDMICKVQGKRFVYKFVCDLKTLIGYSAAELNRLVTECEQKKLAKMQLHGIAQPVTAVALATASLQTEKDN
# Procedure, shortened: as §1
# [4] = target: T4, ERG (Homo sapiens, UniProt P11308 1-479)
# T4 sequence: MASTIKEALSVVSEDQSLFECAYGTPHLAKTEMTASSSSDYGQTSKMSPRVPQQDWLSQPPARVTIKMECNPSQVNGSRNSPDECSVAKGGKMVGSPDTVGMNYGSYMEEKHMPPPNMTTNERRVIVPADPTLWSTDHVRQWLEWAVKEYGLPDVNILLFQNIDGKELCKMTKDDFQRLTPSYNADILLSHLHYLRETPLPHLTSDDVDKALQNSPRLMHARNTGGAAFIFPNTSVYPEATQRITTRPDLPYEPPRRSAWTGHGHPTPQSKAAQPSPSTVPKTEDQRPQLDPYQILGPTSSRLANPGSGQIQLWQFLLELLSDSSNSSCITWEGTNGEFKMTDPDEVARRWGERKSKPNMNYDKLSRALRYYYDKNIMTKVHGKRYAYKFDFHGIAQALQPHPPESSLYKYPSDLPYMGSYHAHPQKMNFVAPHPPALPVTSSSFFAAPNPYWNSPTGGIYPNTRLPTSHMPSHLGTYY
# Procedure, shortened: as §1
# [5] = target: ELF1 (Homo sapiens, UniProt P32519 1-619)
# Procedure, shortened: as §1
# [6] = target: T5, EHF (Homo sapiens, UniProt Q9NZC4 1-300)
# T5 sequence: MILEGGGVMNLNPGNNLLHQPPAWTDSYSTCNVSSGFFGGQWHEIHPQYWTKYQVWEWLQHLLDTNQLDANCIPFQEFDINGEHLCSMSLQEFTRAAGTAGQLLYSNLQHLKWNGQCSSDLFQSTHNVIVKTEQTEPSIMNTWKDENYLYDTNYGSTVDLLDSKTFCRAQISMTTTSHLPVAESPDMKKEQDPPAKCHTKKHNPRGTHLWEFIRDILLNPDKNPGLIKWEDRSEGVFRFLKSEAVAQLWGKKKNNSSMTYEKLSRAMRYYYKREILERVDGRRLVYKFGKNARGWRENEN
# Procedure, shortened: as §1
# [7] = target: SPI1 (Homo sapiens, UniProt P17947 1-270)
# Procedure, shortened: as §1
# [8] = target: SPIB (Homo sapiens, UniProt Q01892 1-262)
# Procedure, shortened: as §1
# [9] = target: T6, ELK3 (Homo sapiens, UniProt P41970 1-407)
# T6 sequence: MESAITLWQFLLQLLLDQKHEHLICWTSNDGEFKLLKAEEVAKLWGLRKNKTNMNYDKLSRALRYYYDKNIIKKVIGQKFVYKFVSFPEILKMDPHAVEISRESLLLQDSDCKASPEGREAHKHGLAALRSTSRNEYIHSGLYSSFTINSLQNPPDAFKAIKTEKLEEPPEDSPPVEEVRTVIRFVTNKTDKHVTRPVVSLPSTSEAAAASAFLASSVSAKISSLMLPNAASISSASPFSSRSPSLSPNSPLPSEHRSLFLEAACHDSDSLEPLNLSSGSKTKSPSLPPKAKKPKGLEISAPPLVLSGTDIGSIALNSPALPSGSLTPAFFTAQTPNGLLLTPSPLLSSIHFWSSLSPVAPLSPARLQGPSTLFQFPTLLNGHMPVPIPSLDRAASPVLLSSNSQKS
# Procedure, shortened: as §1
# ELF1, sequence (P32519 whole entry): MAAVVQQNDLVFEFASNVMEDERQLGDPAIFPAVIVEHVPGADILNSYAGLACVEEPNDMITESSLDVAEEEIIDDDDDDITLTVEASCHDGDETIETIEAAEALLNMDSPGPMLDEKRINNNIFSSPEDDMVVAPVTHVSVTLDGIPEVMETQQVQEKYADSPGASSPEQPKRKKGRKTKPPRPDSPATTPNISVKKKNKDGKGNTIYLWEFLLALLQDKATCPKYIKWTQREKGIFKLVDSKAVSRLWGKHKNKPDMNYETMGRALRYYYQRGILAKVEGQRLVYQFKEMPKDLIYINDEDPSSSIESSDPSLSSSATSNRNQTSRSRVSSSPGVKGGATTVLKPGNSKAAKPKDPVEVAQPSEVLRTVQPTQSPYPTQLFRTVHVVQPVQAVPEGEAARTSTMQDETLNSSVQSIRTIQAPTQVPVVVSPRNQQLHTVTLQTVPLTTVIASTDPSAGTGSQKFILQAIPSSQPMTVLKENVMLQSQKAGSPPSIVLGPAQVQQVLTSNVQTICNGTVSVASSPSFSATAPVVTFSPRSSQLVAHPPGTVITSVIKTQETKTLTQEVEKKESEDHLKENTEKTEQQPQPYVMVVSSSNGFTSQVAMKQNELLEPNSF
# SPIB, sequence (Q01892 whole entry): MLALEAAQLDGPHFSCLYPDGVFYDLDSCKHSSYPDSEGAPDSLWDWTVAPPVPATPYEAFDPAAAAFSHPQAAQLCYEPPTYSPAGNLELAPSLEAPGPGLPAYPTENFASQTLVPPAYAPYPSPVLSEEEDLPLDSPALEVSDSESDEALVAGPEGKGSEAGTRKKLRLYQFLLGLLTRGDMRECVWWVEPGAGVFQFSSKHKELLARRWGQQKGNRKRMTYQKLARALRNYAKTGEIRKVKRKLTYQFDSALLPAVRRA
sequence,measurement,setting,value
AAAAAA,binding signal,[1],"1.29 fold enrichment (6-mer frequency, TF over GST control)"
same,binding signal,[2],"1.28 fold enrichment (6-mer frequency, TF over GST control)"
same,binding signal,[3],"1.3 fold enrichment (6-mer frequency, TF over GST control)"
same,binding signal,[4],"1.2 fold enrichment (6-mer frequency, TF over GST control)"
same,binding signal,[5],"1.32 fold enrichment (6-mer frequency, TF over GST control)"
same,binding signal,[6],"1.45 fold enrichment (6-mer frequency, TF over GST control)"
same,binding signal,[7],"1.52 fold enrichment (6-mer frequency, TF over GST control)"
same,binding signal,[8],"1.4 fold enrichment (6-mer frequency, TF over GST control)"
same,binding signal,[9],"1.41 fold enrichment (6-mer frequency, TF over GST control)"
